The whole screen tested about 5,500 compounds, of which about 2,000 (36%) were called active. Roughly 18% stayed inconclusive and do not appear here. Rule as the data show it: active = normalized growth mostly below about 0.91 (no sharp cut-off); inconclusive = no clear call, values can overlap the other calls; inactive = mostly above about 0.92. The list shows a part of the results.
Test: chemical genetic growth profiling, strain panel (AID 1159580);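 also: tested at 20 µM; growth read once vehicle control cultures reached saturation at 30 °C; 1 = growth at the plate median or of vehicle wells; lower values mean less growth of the strain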
Settings: S. cerevisiae deletion strains, growth OD

Measured: normalized growth

COc1cccc2c1C(=O)c1c(O)c3c(c(O)c1C2=O)C[C@@](O)(C(=O)CO)C[C@@H]3O[C@H]1C[C@H](N)[C@@H](O)[C@H](C)O1
inactive: locus YBR171W, strain sec66, active compounds read low 0.985 | locus YBR279W, strain paf1, active compounds read low 0.958 | locus YCL069W, strain vba3, active compounds read low 0.965 | locus YCR088W, strain abp1, active compounds read low 0.953 | locus YDL005C, strain med2, active compounds read low 0.951 | locus YDL040C, strain nat1, active compounds read low 0.947 | locus YDR001C, strain nth1, active compounds read low 0.937 | locus YDR195W, strain ref2 1.09 | locus YDR335W, strain msn5, active compounds read low 0.928 | locus YDR392W, strain spt3, active compounds read low 0.906 | locus YEL003W, strain gim4, active compounds read low 0.955 | locus YEL037C, strain rad23, active compounds read low 0.991 | locus YEL061C, strain CIN8 (second series), active compounds read low 0.982 | locus YER111C, strain swi4, active compounds read low 0.988 | locus YGL167C, strain pmr1, active compounds read low 0.969 | locus YGL173C, strain kem1, active compounds read low 0.997 | locus YHR030C, strain SLT2, active compounds read low 1.01 | locus YHR079C, strain IRE1, active compounds read low 0.994 | locus YJL095W, strain BCK1, active compounds read low 0.958 | locus YJL154C, strain vps35, active compounds read low 0.952 | locus YJL187C, strain SWE1, active compounds read low 0.93 | locus YJR066W, strain TOR1, active compounds read low 0.948 | locus YKR026C, strain gcn3, active compounds read low 0.926 | locus YKR091W, strain srl3, active compounds read low 0.943 | locus YLR113W, strain HOG1, active compounds read low 0.91 | locus YLR370C, strain arc18, active compounds read low 0.96 | locus YLR384C, strain iki3, active compounds read low 0.977 | locus YMR129W, active compounds read low 0.963 | locus YMR231W, strain pep5, active compounds read low 0.967 | locus YNL183C, strain NPR1, active compounds read low 0.935 | locus YNL322C, strain KRE1 (second series), active compounds read low 0.943 | locus YNR049C, strain mso1, active compounds read low 0.937 | locus YOR231W, strain MKK1, active compounds read low 0.997 | locus YPL256C, strain CLN2, active compounds read low 0.981
active: locus YAL021C, strain ccr4, active compounds read low 0.648 | locus YAL026C, strain drs2, active compounds read low 0.894 | locus YAL030W, strain snc1, active compounds read low 0.891 | locus YBL061C, strain skt5, active compounds read low 0.888 | locus YBR009C, strain hhf1, active compounds read low 0.552 | locus YBR023C, strain chs3, active compounds read low 0.894 | locus YBR231C, strain swc5, active compounds read low 0.692 | locus YCL011C, strain gbp2, active compounds read low 0.845 | locus YCL016C, strain dcc1, active compounds read low 0.753 | locus YCL061C, strain MRC1, active compounds read low 0.897 | locus YDR069C, strain doa4, active compounds read low 0.848 | locus YDR137W, strain rgp1, active compounds read low 0.846 | locus YDR159W, strain sac3, active compounds read low 0.501 | locus YDR297W, strain sur2, active compounds read low 0.906 | locus YDR334W, strain swr1, active compounds read low 0.78 | locus YER015W, strain faa2, active compounds read low 0.801 | locus YER016W, strain bim1, active compounds read low 0.862 | locus YER155C, strain BEM2 (second series), active compounds read low 0.595 | locus YFR010W, strain ubp6, active compounds read low 0.867 | locus YGL227W, strain vid30, active compounds read low 0.889 | locus YGL240W, strain doc1, active compounds read low 0.488 | locus YGL253W, strain hxk2, active compounds read low 0.576 | locus YHR013C, strain ard1, active compounds read low 0.635 | locus YHR027C, strain rpn1, active compounds read low 0.854 | locus YHR142W, strain chs7, active compounds read low 0.84 | locus YJL092W, strain hpr5, active compounds read low 0.855 | locus YJL095W, strain BCK1 (second series), active compounds read low 0.913 | locus YJL115W, strain asf1, active compounds read low 0.682 | locus YJL129C, strain trk1, active compounds read low 0.337 | locus YJL164C, strain tpk1, active compounds read low 0.737 | locus YJL166W, strain qcr8, active compounds read low 0.59 | locus YKL160W, strain elf1, active compounds read low 0.75 | locus YLL001W, strain dnm1, active compounds read low 0.875 | locus YLL026W, active compounds read low 0.851 | locus YLL041C, strain sdh2, active compounds read low 0.918 | locus YLR027C, strain aat2, active compounds read low 0.821 | locus YLR221C, strain rsa3, active compounds read low 0.759 | locus YLR258W, strain gsy2, active compounds read low 0.834 | locus YLR262C, strain YPT6 (second series), active compounds read low 0.826 | locus YLR320W, strain mms22, active compounds read low 0.312 | locus YLR342W, strain FKS1, active compounds read low 0.873 | locus YLR357W, strain rsc2, active compounds read low 0.785 | locus YML120C, strain ndi1, active compounds read low 0.794 | locus YMR058W, strain fet3, active compounds read low 0.806 | locus YMR125W, strain sto1, active compounds read low 0.825 | locus YMR205C, strain PFK2, active compounds read low 0.634 | locus YNL071W, strain lat1, active compounds read low 0.689 | locus YNL209W, strain ssb2, active compounds read low 0.899 | locus YNL248C, strain rpa49, active compounds read low 0.177 | locus YOR001W, strain rrp6, active compounds read low 0.875 | locus YOR070C, strain gyp1, active compounds read low 0.863 | locus YOR080W, strain dia2, active compounds read low 0.89 | locus YOR083W, strain WHI5, active compounds read low 0.804 | locus YOR106W, strain vam3, active compounds read low 0.682 | locus YOR265W, strain rbl2, active compounds read low 0.879 | locus YOR270C, strain vph1, active compounds read low 0.766 | locus YOR290C, strain snf2, active compounds read low 0.78 | locus YPL051W, strain arl3, active compounds read low 0.8 | locus YPL078C, strain atp4, active compounds read low 0.785 | locus YPL106C, strain sse1, active compounds read low 1.2 [resistant] | locus YPL240C, strain hsp82, active compounds read low 0.926

— PubChem BioAssay AID1159580 (chemical genetic matrix, 2015)
